Measurements from PubChem BioAssay.
Results filed as inconclusive are left out. Calls of active or inactive are those of the source.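 How the source made its calls, unless noted: active means viability loss from added drug above about 55%, and viability with drug at most 40%, in both replicates (limit read from the data, passing the limit was not always enough); inconclusive means both conditions met in only one replicate; inactive means neither replicate meets both conditions.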

Key:
[1] = reduced viability of SK-BR-3 breast cancer cells – cell-based, 24 h, human, pilot screen (AID 572;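 active means viability at or below 10% of carrier control in both of two separate runs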;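 further: compound exposure lasted between 18 and 24 h rather than exactly 24 h; 100% = carrier-treated control wells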); conditions: SK-BR-3 viability, CellTiter-Glo luminescence, at 10 µM, stronger effect = lower value
[2] = HUVEC growth inhibition – cell-based, human, primary screen (AID 575;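 active means viability at or below 30% in both replicate assays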;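 further: 100% = median of untreated cell wells with 0.1% DMSO on each plate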); conditions: HUVEC proliferation, CellTiter-Glo luminescence, 72 h; at 10 µM; stronger effect = lower value
[3] = H69AR cell proliferation blockers – human, duplicate replicates, primary screen (AID 580;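 active means viability at or under a set limit in both replicates, limit being median viability minus 3 SD, cut at about 48% in these data, passing the limit was not always enough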;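 further: 100% = mean luminescence of untreated wells and 0% = no signal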); conditions: H69AR lung tumor cells viability, ATP luminescence, 72 h; at 10 µM; stronger effect = lower value
[4] = MRP1 drug-resistance reversers in H69AR cells – cell-based, doxorubicin co-treatment, pilot screen (AID 601); conditions: CellTiter-Glo, 72 h, at 10 µM; for differential viability (reversal): stronger effect = higher value
[5] = Her2 expression decrease, cell viability multiplex – SKBR3 breast tumor cells, AlphaScreen, ATP viability, primary screen (AID 461;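 active means Her2 level under about 52% in both replicate screens, with viability over 70% of control, limit read from the data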;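 on Her2 level: lower value means less Her2 protein in the cells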;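 on viability: percent of carrier control wells set as 100% viability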); conditions: SKBR3 Her2 protein level, 18-24 h, measured here: SKBR3 viability, ATP luminescence, at 10 µM
[6] = biological target: Receptor tyrosine-protein kinase erbB-2 (Homo sapiens) (UniProt P04626); assay: as above; conditions: 18-24 h, at 10 µM, stronger effect = lower value
Sequence of Receptor tyrosine-protein kinase erbB-2 (Homo sapiens) (P04626 whole entry, looked up): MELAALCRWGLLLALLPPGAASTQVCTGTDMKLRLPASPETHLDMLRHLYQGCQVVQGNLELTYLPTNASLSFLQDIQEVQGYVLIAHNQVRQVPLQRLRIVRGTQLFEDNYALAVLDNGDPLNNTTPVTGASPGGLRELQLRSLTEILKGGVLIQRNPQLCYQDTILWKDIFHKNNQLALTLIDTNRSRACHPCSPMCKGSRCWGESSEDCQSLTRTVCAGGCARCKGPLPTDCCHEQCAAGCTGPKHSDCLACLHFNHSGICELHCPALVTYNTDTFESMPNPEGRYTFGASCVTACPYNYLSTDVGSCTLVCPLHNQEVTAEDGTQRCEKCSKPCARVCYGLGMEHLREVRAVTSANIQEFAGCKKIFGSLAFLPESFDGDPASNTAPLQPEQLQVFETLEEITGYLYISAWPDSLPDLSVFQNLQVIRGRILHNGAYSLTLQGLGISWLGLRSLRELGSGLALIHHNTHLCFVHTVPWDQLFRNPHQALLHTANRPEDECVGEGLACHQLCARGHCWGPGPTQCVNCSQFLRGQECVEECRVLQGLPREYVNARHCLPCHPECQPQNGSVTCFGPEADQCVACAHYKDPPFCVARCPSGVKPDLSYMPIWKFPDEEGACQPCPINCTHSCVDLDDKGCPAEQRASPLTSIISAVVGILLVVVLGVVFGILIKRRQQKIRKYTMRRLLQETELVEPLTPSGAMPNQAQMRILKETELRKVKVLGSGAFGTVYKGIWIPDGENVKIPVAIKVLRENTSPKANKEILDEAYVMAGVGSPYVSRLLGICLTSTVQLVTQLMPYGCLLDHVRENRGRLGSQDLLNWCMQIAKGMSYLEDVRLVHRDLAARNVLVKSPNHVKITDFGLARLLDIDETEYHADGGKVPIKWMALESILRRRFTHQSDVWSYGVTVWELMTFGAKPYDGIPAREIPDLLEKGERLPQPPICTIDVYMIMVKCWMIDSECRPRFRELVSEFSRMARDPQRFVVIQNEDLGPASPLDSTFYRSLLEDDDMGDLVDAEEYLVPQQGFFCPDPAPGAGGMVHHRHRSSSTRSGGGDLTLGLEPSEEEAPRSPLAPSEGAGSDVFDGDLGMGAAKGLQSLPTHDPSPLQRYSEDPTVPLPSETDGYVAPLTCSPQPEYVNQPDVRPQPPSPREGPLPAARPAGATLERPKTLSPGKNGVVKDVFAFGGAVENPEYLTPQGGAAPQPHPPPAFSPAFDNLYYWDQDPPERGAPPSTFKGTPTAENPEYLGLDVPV

[7] = yeast transport mutant growth inhibition pilot in 384-well plates, post-Golgi transport modulator project (AID 636; in the data active means inhibition above about 31%); conditions: absorbance 615 nm, about 18 h, stronger effect = higher value
[8] = growth suppression of yeast trafficking mutant, preliminary HTS, modulators of trafficking downstream of Golgi apparatus project, 1536-format plate, OD 615 nm (AID 637; in the data active means inhibition above about 30%); conditions: yeast transport mutant growth, absorbance 615 nm, 18 h; stronger effect = higher value
[9] = S. cerevisiae growth inhibition in restrictive medium, OD615, pilot screen, restrictive growth control, yeast lifespan reduction project (AID 706;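 active means growth inhibition above a set limit, 3 SD over mean compound inhibition, in both replicates, cut at about 43% in these data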;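 further: modified DeaD lifespan yeast strain shifted to restrictive glucose medium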); conditions: OD615, 48 h, at 10 µM, stronger effect = higher value
[10] = doxorubicin toxicity protection in MRP-1 cells – H69AR cells, CellTiter-Glo, duplicate, MRP-1 activator project, pilot screen (AID 807;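 active means viability increase at or above a cutoff of the median across tested compounds plus 3 SD, cut at about 8.5% in these data, passing the limit was not always enough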;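 further: compound pretreatment 18-22 h then 72 h combined with doxorubicin; 0% = doxorubicin alone and 100% = vehicle without doxorubicin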); conditions: H69AR viability with doxorubicin, CellTiter-Glo luminescence; at 10 µM; stronger effect = higher value
[11] = viability of HCT116 without oncogenic beta-catenin – human colon tumor cells, pilot screen (AID 823;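 active means cell viability at or below a set limit in both duplicate runs, the limit being the all-compound median minus 4 SD, cut at about 23% in these data, passing the limit was not always enough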;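 further: 0% = wells killed by 20 µM Hyamine and 100% = untreated DMSO cell wells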); conditions: HCT116 beta-catenin knockout viability, CellTiter-Glo, 60 h; at 10 µM; stronger effect = lower value
[12] = viability of PTEN-null HCT116 cells – cell-based, HCT116 clonal line, CellTiter-Glo, pilot screen (AID 824;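 active means viability at or below 27.92% in each of two runs, the all-compound median minus 4 SD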;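 further: 0% = 20 µM Hyamine control and 100% = vehicle cell control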); conditions: HCT116 PTEN-deleted viability, 60 h, at 10 µM, stronger effect = lower value
[13] = RAM pathway blockade in budding yeast – dse1pr::URA3 reporter, 5-FOA selection, pilot screen (AID 869;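 active means inhibition over a set limit, the all-compound mean plus 3 SD, in both replicate runs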;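 further: 0% = DMSO wells with no growth and 100% = 10 µM 1-NA-PP1 with full growth; RAM network block rescues cells from 5-FOA so hits raise OD615 growth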); conditions: S. cerevisiae dse1pr::URA3 5-FOA growth, OD615, 2 d; at 10 µM; stronger effect = higher value; strain carries analog-sensitive mutant Cbk1 kinase
[14] = H69AR cells + 2 uM doxorubicin, measured here: viability with 2 uM doxorubicin, stronger effect = lower value
[15] = H69AR cells, compound alone cytotoxicity

Row | Structure (SMILES) | viability [1] | viability [2] | viability [3] | differential viability (reversal) ([4]; H69AR cells + 2 uM doxorubicin) | viability [4, 14] [%] | viability [4, 15] [%] | viability [5] [%] | Her2 level [6] | inhibition [7] | inhibition [8] | growth inhibition [9] | viability increase [10] | viability [11] | viability [12] | inhibition [13]
1 | CNCCCC1c2ccccc2C=Cc2ccccc21 | 82% (inactive) | 69.5% (inactive) | 92% (inactive) | 15.2% (inactive) | 76.7 | 92 |  |  |  |  |  |  |  |  | 
2 | COc1ccccc1NC(=O)NCCCN1CCN(c2cccc(Cl)c2)CC1 | 77% (inactive) |  | 72.6% (inactive) | -14.3% (inactive) | 86.8 | 72.6 | 77 | 70.5% (inactive) | 4.4% (inactive) | -7.7% (inactive) |  |  |  |  | 
3 | Cc1c(C)n(C(=O)CN2CCN(c3ccccn3)CC2)c2ccccc12 | 102% (inactive) | 81.2% (inactive) | 81.7% (inactive) | -0.845% (inactive) | 82.5 | 81.7 |  |  | -5.2% (inactive) | -2.73% (inactive) |  |  |  |  | 
4 | N#Cc1ccccc1Cn1c(=O)n(Cc2ccc(C(=O)NCc3ccco3)cc2)c(=O)c2sccc21 | 75.5% (inactive) |  | 77.8% (inactive) | 9.52% (inactive) | 68.3 | 77.8 | 75.5 | 80% (inactive) | -1.28% (inactive) | -1.67% (inactive) | -22.5% (inactive) | -4.44% (inactive) | 91.3% (inactive) | 79.5% (inactive) | 2.11% (inactive)
5 | CCN1CCN(Cc2nc3c(c(=O)[nH]c(=O)n3C)n2Cc2ccccc2Cl)CC1 |  | 87.9% (inactive) | 92% (inactive) | -4.17% (inactive) | 96.2 | 92 | 80.5 | 114% (inactive) | -0.51% (inactive) | -3.17% (inactive) |  |  |  |  | 
6 | CN(Cc1ccccc1)C(=O)c1cc(-c2ccc(Br)cc2)on1 | 80% (inactive) | 94.2% (inactive) | 103% (inactive) | 7.97% (inactive) | 95.3 | 103 |  |  | -4% (inactive) | -3.45% (inactive) |  |  |  |  | 
7 | CCOC(=O)Nc1ccc(NS(=O)(=O)c2ccc(C)cc2)cc1 | 72% (inactive) | 86.6% (inactive) | 83.7% (inactive) | -12.3% (inactive) | 96.1 | 83.7 |  |  | 1.92% (inactive) | -7.42% (inactive) |  |  |  |  | 
8 | Cc1cc(C)c(NC2=NCC(=O)N2C2CCCCC2)c(C)c1 | 106% (inactive) | 107% (inactive) | 86.3% (inactive) | -5.14% (inactive) | 91.5 | 86.3 |  |  | -7.53% (inactive) | -3.09% (inactive) |  |  |  |  | 
9 | Cc1nc2cc(C(=O)O)ccc2n1-c1ccc(F)cc1F | 120% (inactive) | 94.3% (inactive) | 101% (inactive) | 7.17% (inactive) | 93.7 | 101 |  |  | -4.42% (inactive) | 2.62% (inactive) |  |  |  |  | 
10 | CCN(CC)CCCNc1oc(-c2cccc(Cl)c2)nc1C#N | 113% (inactive) | 74.7% (inactive) | 76.6% (inactive) | -0.39% (inactive) | 77 | 76.6 |  |  | -4.55% (inactive) | -0.67% (inactive) |  |  |  |  | 
11 | Cc1cc(C)cc(C(=O)N2CCC(C(N)=O)CC2)c1 | 91% (inactive) | 105% (inactive) | 97.2% (inactive) | 9.71% (inactive) | 87.5 | 97.2 |  |  | -8.78% (inactive) | 0% (inactive) |  |  |  |  | 
12 | CCCCNC(=O)NS(=O)(=O)c1ccc(C)cc1 | 97% (inactive) | 76.7% (inactive) | 95.3% (inactive) | -5.94% (inactive) | 101 | 95.3 |  |  | -1.04% (inactive) | -2.5% (inactive) |  |  |  |  | 
13 | c1ccc(-c2cnc(CSc3ncnc4sccc34)o2)cc1 | 94% (inactive) | 90.7% (inactive) | 96.9% (inactive) | 14.7% (inactive) | 82.2 | 96.9 |  |  | -5.68% (inactive) | -5.82% (inactive) |  |  |  |  | 
